Test results taken from PubChem BioAssay AID1159580 (chemical genetic matrix, 2015).
Where “and” joins values, the source holds several entries; their conditions need not be identical. Identical values can stand only once. Among all 5,500 compounds or so, about 2,000 (36%) were called active. Not shown: some 18% with an inconclusive outcome. No stated cut-off is given here; in the data, active means normalized growth mostly below about 0.91 (no sharp cut-off); inconclusive means no clear call, values can overlap the other calls; inactive means mostly above about 0.92. This is one part of the list.

Test: chemical genetic growth profiling, strain panel (AID 1159580);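 further: tested at 20 µM; growth read once vehicle control cultures reached saturation at 30 °C; 1 = growth at the plate median or of vehicle wells; lower values mean less growth of the strain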
Conditions: S. cerevisiae deletion strains, growth OD

Measured: normalized growth

CC(N=C(NC#N)Nc1ccncc1)C(C)(C)C (configuration not stated)
inactive: locus YAL013W, strain DEP1, hits give low values 1.01 | locus YAL021C, strain ccr4, hits give low values 0.988 | locus YAL026C, strain drs2, hits give low values 0.997 | locus YAL030W, strain snc1, hits give low values 0.988 | locus YAL040C, strain CLN3, hits give low values 0.983 | locus YBL061C, strain skt5, hits give low values 0.986 | locus YBR009C, strain hhf1, hits give low values 1.01 | locus YBR021W, strain FUR4, hits give low values 1.02 | locus YBR023C, strain chs3, hits give low values 0.98 | locus YBR171W, strain sec66, hits give low values 0.958 | locus YBR229C, strain ROT2, hits give low values 1.01 | locus YBR231C, strain swc5, hits give low values 0.953 | locus YBR279W, strain paf1, hits give low values 0.994 | locus YCL011C, strain gbp2, hits give low values 0.989 | locus YCL016C, strain dcc1, hits give low values 1.02 | locus YCL029C, strain bik1, hits give low values 1.04 | locus YCL061C, strain MRC1 (second series), hits give low values 0.999 | locus YCL061C, strain MRC1, hits give low values 0.951 | locus YCL069W, strain vba3, hits give low values 0.989 | locus YCR088W, strain abp1, hits give low values 0.98 | locus YDL005C, strain med2, hits give low values 0.988 | locus YDL035C, strain GPR1, hits give low values 0.999 | locus YDL040C, strain nat1, hits give low values 0.979 | locus YDL074C, strain BRE1, hits give low values 1.05 | locus YDL101C, strain DUN1, hits give low values 1.01 | locus YDL134C, strain PPH21, hits give low values 1.01 | locus YDL185W, strain tfp1, hits give low values 1.02 | locus YDL192W, strain arf1, hits give low values 1.01 | locus YDR001C, strain nth1, hits give low values 0.963 | locus YDR069C, strain doa4, hits give low values 0.949 | locus YDR101C, strain arx1, hits give low values 1.01 | locus YDR137W, strain rgp1, hits give low values 0.97 | locus YDR150W, strain NUM1, hits give low values 1.02 and 1 | locus YDR159W, strain sac3, hits give low values 1.01 | locus YDR162C, strain NBP2, hits give low values 1.01 | locus YDR195W, strain ref2 0.895 | locus YDR297W, strain sur2, hits give low values 0.971 | locus YDR318W, strain mcm21, hits give low values 1.02 | locus YDR334W, strain swr1, hits give low values 0.949 | locus YDR335W, strain msn5, hits give low values 0.972 | locus YDR363W, strain ESC2, hits give low values 0.904 | locus YDR388W, hits give low values 1.02 | locus YDR392W, strain spt3, hits give low values 1.04 | locus YDR502C, strain sam2, hits give low values 1.01 | locus YEL003W, strain gim4, hits give low values 0.967 | locus YEL037C, strain rad23, hits give low values 0.998 | locus YEL061C, strain CIN8 (second series), hits give low values 0.974 | locus YEL061C, strain CIN8, hits give low values 1.01 | locus YER002W, strain NOP16, hits give low values 1 | locus YER015W, strain faa2, hits give low values 0.999 | locus YER016W, strain bim1, hits give low values 0.986 | locus YER110C, hits give low values 1.02 | locus YER111C, strain swi4, hits give low values 0.995 | locus YER155C, strain BEM2 (second series), hits give low values 0.929 | locus YER155C, strain BEM2, hits give low values 1 | locus YER167W, strain BCK2, hits give low values 0.996 | locus YFR010W, strain ubp6, hits give low values 0.964 | locus YGL078C, strain dbp3, hits give low values 1.01 | locus YGL086W, strain mad1, hits give low values 1 | locus YGL167C, strain pmr1, hits give low values 0.961 | locus YGL173C, strain kem1, hits give low values 0.97 | locus YGL227W, strain vid30, hits give low values 0.986 | locus YGL240W, strain doc1, hits give low values 0.945 | locus YGL248W, strain PDE1, hits give low values 1 | locus YGL253W, strain hxk2, hits give low values 1.01 | locus YGR078C, strain PAC10, hits give low values 1.04 and 0.982 | locus YGR135W, strain pre9, hits give low values 1.03 | locus YGR229C, strain SMI1, hits give low values 1.02 | locus YGR252W, strain gcn5, hits give low values 0.967 | locus YHR013C, strain ard1, hits give low values 0.985 | locus YHR027C, strain rpn1, hits give low values 0.979 | locus YHR030C, strain SLT2, hits give low values 1.01 | locus YHR079C, strain IRE1 (second series), hits give low values 1.02 | locus YHR094C, strain hxt1, hits give low values 1.02 | locus YHR129C, strain ARP1, hits give low values 1 | locus YHR142W, strain chs7, hits give low values 1.02 | locus YHR200W, strain rpn10, hits give low values 1.02 | locus YIL066C, strain RNR3, hits give low values 1.02 | locus YIL073C, strain SPO22, hits give low values 1.02 | locus YIL125W, strain kgd1, hits give low values 1.01 | locus YIR030C, strain dcg1, hits give low values 1.02 | locus YJL092W, strain hpr5, hits give low values 0.976 | locus YJL095W, strain BCK1 (second series), hits give low values 0.974 | locus YJL095W, strain BCK1, hits give low values 1.04 | locus YJL115W, strain asf1, hits give low values 0.971 | locus YJL129C, strain trk1, hits give low values 0.979 | locus YJL134W, strain LCB3, hits give low values 1.01 | locus YJL154C, strain vps35, hits give low values 0.972 | locus YJL164C, strain tpk1, hits give low values 1.03 | locus YJL166W, strain qcr8, hits give low values 0.922 | locus YJL168C, strain set2, hits give low values 1.02 | locus YJL187C, strain SWE1 (second series), hits give low values 1.03
